Assay outcomes deposited in PubChem BioAssay by National Center for Advancing Translational Sciences (NCATS).
Shiga toxin inh: Shiga toxin inhibition | Vero cells, Shiga toxin protein synthesis inhibition reporter | inhibition, % at 38.7 µM | AID 2315 | hit rate 9.2% among 290,000; in the data active = inhibition mostly above about 28%, no sharp cut-off; inactive = mostly below about 43%
Pf growth 96h: P. falciparum growth inhibition at 96 hours. P. falciparum luciferase reporter growth, 96 h. Potency, µM (series often up to 28.7 µM), actives largely listed as inhibitors. hit rate 6.9% among 320,000. AID 504834; active = well fitted inhibition curve with a large enough effect; inconclusive = small, poorly fitted or top-dose-only effect, or another doubt; inactive = no such curve, though single readings can be large or run the other way
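Two-generation exposure (96 h) targets delayed-death phenotype. Reporter parasites carrying integrated firefly luciferase, in red cells at 2% hematocrit and 0.05% parasitemia final, kept at 37 C, 5% CO2; luminescence loss indicates inhibition.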
Pf growth 48h: P. falciparum growth inhibition at 48 hours (one generation) | P. falciparum luciferase growth in erythrocytes, 48 h | Potency, µM (top dose mostly 28.7 µM), actives largely listed as inhibitors | hit rate 5.9% among 310,000; active = well fitted inhibition curve with a large enough effect; inconclusive = small, poorly fitted or top-dose-only effect, or another doubt; inactive = no such curve, though single readings can be large or run the other way
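Firefly luciferase activity from engineered P. falciparum reports growth; inhibitors lower the luminescent signal. Cultures contained 2% hematocrit erythrocytes at 0.1% final parasitemia.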
SARS PLpro yeast: inhibitors of SARS-CoV papain-like protease in yeast; Potency, µM (highest dose often 32.9 µM), actives largely listed as activators; S. cerevisiae expressing SARS-CoV PLpro, growth rescue; hit rate 0.19% among 330,000; also: nearly all actives have a fitted effect of over 55% in size
CHX counter: counter-screen hit for Shiga toxin inhibitors, cycloheximide. cell reporter, cycloheximide protein synthesis inhibition counterscreen. max response, %. hit rate 12% among 300,000; in the data active = max response mostly above about 13%, no sharp cut-off; inactive = mostly below about 14%; also: read at 38.3 µM for the half of the compounds with a filed dose
NS1 inh: inhibitors of influenza NS1 protein function | Potency, µM (highest dose often 46.1 µM) | hit rate 0.4% among 270,000; also: actives are rising curves; nearly all actives have a fitted effect of over 50% in size
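Recovery from NS1-induced slow growth read by OD600 in budding yeast switched to galactose assay medium (pH 6.0, -URA) at 1:100 dilution. Compound 23 nl per well; the matching strain lacking NS1 serves as control.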
A number is an active result; [ ] = dose if it differs, or a comment. Only some compounds are listed: those with a hit (about 21% of all), similar ones and a draw of the others. Unless noted, calls follow the shape of the full dose curve.

What do the screens show for `Cc1cc(C(=O)NC2CC(C)(C)Cc3c2cnn3-c2cccc(F)c2)n(C)n1` (stereo not given)?
Shiga toxin inh: inactive; Pf growth 96h: 9.3µM; Pf growth 48h: inconclusive; SARS PLpro yeast: inactive; CHX counter: inactive; NS1 inh: inactive

Results for CCCCOC(=O)c1ccc(NC(=O)C2CCCO2)cc1 (stereo not given) ?
Shiga toxin inh: 67; Pf growth 48h: inactive; SARS PLpro yeast: inactive; CHX counter: 36; NS1 inh: inactive

Results for CC1O[C@@H](O[C@H](C)CC[C@@H](C)O[C@H]2OC(C)[C@@H](O)C[C@H]2O)C(O)C[C@H]1O (stereo not given in full) ?
Pf growth 96h: inactive; Pf growth 48h: inactive; SARS PLpro yeast: inactive

Results for O=C(Nc1cc(S(=O)(=O)N2CCOCC2)ccc1Cl)c1ccncc1 ?
SARS PLpro yeast: inactive

What do the screens show for `CCCS(=O)(=O)N1CCC(C(=O)NCCCOC)CC1`?
Shiga toxin inh: inactive; Pf growth 96h: inactive; Pf growth 48h: inactive; SARS PLpro yeast: inactive; CHX counter: inactive; NS1 inh: inactive

Results for CC1Oc2ccccc2N(CC(=O)NCCN2CCOCC2)C1=O (stereo not given) ?
Shiga toxin inh: inactive; Pf growth 96h: inactive; Pf growth 48h: inactive; SARS PLpro yeast: inactive; CHX counter: inactive; NS1 inh: inactive

Results for Cc1ccc(NC(=S)N/N=C/c2c(C)[nH]c3ccccc23)cc1 ?
Shiga toxin inh: 80; Pf growth 96h: inconclusive; Pf growth 48h: inconclusive; SARS PLpro yeast: inactive; CHX counter: 23; NS1 inh: inactive

How did CC1CCN(C(=O)CSc2nc3c(c(=O)n2C)SCC3)CC1 do in these assays?
Shiga toxin inh: inactive; Pf growth 96h: inconclusive; Pf growth 48h: inactive; SARS PLpro yeast: inactive; CHX counter: 17.9; NS1 inh: inactive

Results for CCC(=O)Nc1ccc(/C=C(\C(C)=O)C(=O)c2ccccc2)cc1 ?
Shiga toxin inh: inactive; Pf growth 96h: inactive; Pf growth 48h: inconclusive; SARS PLpro yeast: inactive; CHX counter: inactive; NS1 inh: inactive

What do the screens show for `CCOc1ccc(N2C(=O)/C(=C/c3ccccn3)SC2=S)cc1`?
Shiga toxin inh: inactive; Pf growth 96h: inactive; Pf growth 48h: inactive; SARS PLpro yeast: inactive; CHX counter: inactive; NS1 inh: inactive

How did Cc1cccc2c1-c1sc(C(=O)Nc3nccs3)cc1CO2 do in these assays?
Shiga toxin inh: 118; Pf growth 96h: 8.3µM; SARS PLpro yeast: inactive; CHX counter: 66; NS1 inh: inactive

Results for COc1cccc(-c2nn(-c3ccc(C)cc3)cc2C(=O)N(C)CC(=O)Nc2cccc(F)c2)c1 ?
Pf growth 96h: 14.7µM; Pf growth 48h: 5.22µM; SARS PLpro yeast: inactive

What do the screens show for `COc1ccc2nc(NC3=NCCC3)sc2c1`?
Shiga toxin inh: 153; Pf growth 48h: inactive; SARS PLpro yeast: inactive; CHX counter: 53; NS1 inh: inactive

What do the screens show for `COc1ccc(S(=O)(=O)N2CCOC23CCN(S(=O)(=O)c2ccc(F)cc2C)CC3)cc1`?
Pf growth 96h: inconclusive; Pf growth 48h: inconclusive; SARS PLpro yeast: inactive

What do the screens show for `O=C(CN1CCN(c2cccc(Cl)c2)CC1)NCc1ccccc1`?
Shiga toxin inh: inactive; Pf growth 96h: 10µM; Pf growth 48h: inactive; SARS PLpro yeast: inactive; CHX counter: inactive; NS1 inh: inactive

Results for O=C1C=C(N2CCOCC2)c2ccccc2C1=O ?
Pf growth 96h: inactive; Pf growth 48h: inconclusive; SARS PLpro yeast: inactive; CHX counter: inactive; NS1 inh: inactive

What do the screens show for `O=C(OCc1cccc(Cl)c1)c1cc([N+](=O)[O-])ccc1N1CCOCC1`?
Pf growth 96h: 11.7µM; Pf growth 48h: inconclusive; SARS PLpro yeast: inactive

Results for CCN(CC)c1ccc(/C=N/NC(=O)C2CC2)cc1 ?
Shiga toxin inh: 80.5; Pf growth 96h: inactive; Pf growth 48h: inconclusive; SARS PLpro yeast: inactive; CHX counter: 47.8; NS1 inh: inactive

Results for O=C(CCc1nc2ccccc2s1)OCC(=O)c1ccccc1 ?
Shiga toxin inh: inactive; Pf growth 96h: inactive; Pf growth 48h: inactive; SARS PLpro yeast: inactive; CHX counter: 12.4; NS1 inh: inactive

How did COc1cc2c(cc1OC)C1OC(c3ccsc3)(C2)Oc2cc(C)oc(=O)c21 (stereo not given) do in these assays?
Shiga toxin inh: inactive; Pf growth 96h: 1.69µM; Pf growth 48h: inconclusive; SARS PLpro yeast: inactive[6.58 µM]; CHX counter: inactive; NS1 inh: inactive

What do the screens show for `CNC(=O)Cn1nc(C)c(S(=O)(=O)N2CCOCC2)c1C`?
SARS PLpro yeast: inactive

Results for O=C(CC(Nc1cccc(Cl)c1Cl)C(=O)OCC(=O)c1cccs1)c1ccccc1 (stereo not given) ?
Shiga toxin inh: inactive; Pf growth 96h: inconclusive; Pf growth 48h: inactive; SARS PLpro yeast: inactive; CHX counter: inactive; NS1 inh: inactive

How did CN(C)S(=O)(=O)c1cccc2c1C(=O)c1ccccc1C2=O do in these assays?
Shiga toxin inh: inactive; Pf growth 96h: 10µM; Pf growth 48h: 12µM; SARS PLpro yeast: inactive; CHX counter: inactive; NS1 inh: inactive

What do the screens show for `Cc1ccc(-c2nc(C#N)c(NCCN3CCCCC3)o2)cc1`?
Shiga toxin inh: 25; Pf growth 96h: inactive; Pf growth 48h: inactive; SARS PLpro yeast: inactive; CHX counter: 15; NS1 inh: inactive

How did CCOCCCn1c(SCC(=O)NCc2ccco2)nc2c(sc3ccccc32)c1=O do in these assays?
Shiga toxin inh: inactive; Pf growth 96h: inconclusive; SARS PLpro yeast: inactive; CHX counter: 31.7; NS1 inh: inactive

What do the screens show for `O=C(COC(=O)c1ccc([N+](=O)[O-])s1)Nc1ncc(C(F)(F)F)cc1Cl`?
Shiga toxin inh: inactive; Pf growth 96h: inactive; Pf growth 48h: inactive; SARS PLpro yeast: inactive; CHX counter: inactive; NS1 inh: inactive

What do the screens show for `COc1ccccc1C(CNC(=O)c1ccc(NS(=O)(=O)c2ccc3c(c2)OCCO3)cc1)N(C)C` (stereo not given)?
Pf growth 96h: 11.7µM; Pf growth 48h: inconclusive; SARS PLpro yeast: inactive

Results for Cc1cc(NC(=O)CCC(=O)N(CC(=O)NCC2CCCO2)c2ccc(F)c(Cl)c2)no1 (stereo not given) ?
Shiga toxin inh: inactive; Pf growth 96h: inactive; Pf growth 48h: inactive; SARS PLpro yeast: inactive; CHX counter: inactive; NS1 inh: inactive

Results for COc1ccccc1N1CCN(C(=O)CNC(=O)c2cn(-c3ccccc3OC)c(=O)c3ccccc23)CC1 ?
Shiga toxin inh: inactive; Pf growth 96h: inconclusive; Pf growth 48h: inconclusive; SARS PLpro yeast: inactive; CHX counter: 14

What do the screens show for `Cc1ccc(NC2=NC(c3ccc(C)cc3)n3c(nc(C)cc3=O)N2)cc1` (stereo not given)?
Shiga toxin inh: inactive; Pf growth 96h: 12µM; Pf growth 48h: inconclusive; SARS PLpro yeast: inactive; CHX counter: inactive; NS1 inh: inactive
